# Source: the supplement of paper PMC10849652
# The full data set covers some 7,900 targets. This sample favours those with a hit. About 0.6% of all pairs of compound and target were hits. Unmarked numbers belong to inactive results.
# How the values were obtained:
# Experiment in all cases: log2 fold change, soluble protein after heating vs DMSO (PISA); higher = thermal stabilisation; K562 cells, 10 uM, 30 min; active = over 0.2 and 3.5 SD of the protein, either way, in both replicates (recomputed)
# [1] = compound: CC1=C(C=C(C=C1)NC(=O)C2=CC(=CC=C2)C(C)(C)C#N)NC3=CC4=C(C=C3)N=CN(C4=O)C
# In short: (§1)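 K562 cells at 2×10^6 cells/mL were treated for 30 min with 10 μM compound, and aliquots were heated for 3 min over 48°C-58°C before pooling. Extraction used PBS with 0.5% NP-40 at 4°C, and soluble protein was the supernatant after 21,000xg for 90 min, measured by TMTpro 16plex LC-MS/MS with channel sums equalised. Thermal stability values, relative to control samples and from duplicates, are log2 fold changes.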
# [2] = compound: CC1=C(C=C(C=C1)NC(=O)C2=CC(=CC=C2)N(C)C)NC(=O)C3=CC=C(C=C3)O
# In short: as §1
# [3] = compound: CC1=CC=C(C=C1)SC2=C3C=C(SC3=CN=C2)C(=O)N
# In short: as §1
# [4] = compound: CC1=NC(=CC=C1)C2=C(N=C(N2)C(C)(C)C)C3=CC4=NC=CN=C4C=C3
# In short: as §1
# [5] = compound: CCCCN(Cc1ccc(C(=O)NO)cc1)C(=O)Nc1ccccc1 [Nexturastat A]
# In short: as §1
# [6] = compound: CCCS(=O)(=O)Nc1ccc(F)c(C(=O)c2c[nH]c3ncc(-c4ccc(Cl)cc4)cc23)c1F [vemurafenib]
# In short: as §1
# [7] = compound: CCCS(=O)(=O)Nc1ccc(F)c(C(=O)c2c[nH]c3ncc(Cl)cc23)c1F
# In short: as §1
# [8] = compound: CCCc1cc(C)[nH]c(=O)c1CNC(=O)c1cc(-c2ccnc(N3CCN(C)CC3)c2)cc2c1cnn2C(C)C
# In short: as §1
# [9] = compound: CCN(CC)Cc1ccc2cc(COC(=O)Nc3ccc(C(=O)NO)cc3)ccc2c1 [givinostat]
# In short: as §1
# [10] = compound: CCN(CCCOc1ccc2c(Nc3cc(CC(=O)Nc4cccc(F)c4)[nH]n3)ncnc2c1)CCOP(=O)(O)O [barasertib]
# In short: as §1
# [11] = compound: CC[C@@H]1C(=O)N(C)c2cnc(Nc3ccc(C(=O)NC4CCN(C)CC4)cc3OC)nc2N1C1CCCC1
# In short: as §1
# [12] = compound: CC[C@@H]1C(=O)N(C)c2cnc(Nc3ccc(C(=O)N[C@H]4CC[C@H](N5CCN(CC6CC6)CC5)CC4)cc3OC)nc2N1C(C)C [volasertib]
# In short: as §1
# [13] = compound: CC[C@H](C)N1C=C(C2=C(C=C(C=C21)C3=CN=C(C=C3)N4CCNCC4)C(=O)NCC5=C(C=C(NC5=O)C)C)C
# In short: as §1
# [14] = compound: CC[C@H](C)[C@@H](C(=O)N[C@@H]([C@@H](C)O)C(=O)N[C@@H](CC(C)C)C(=O)[C@]1(CO1)C)NC(=O)[C@H]([C@@H](C)CC)N(C)C(=O)C [epoxomicin]
# In short: as §1
# [15] = compound: CCn1c(C(=O)N(C2CC2)C2CC2)cc2c3c(ncn3C)c(Nc3cc(C)n(C)n3)nc21
# In short: as §1
# [16] = compound: CCn1cc(-c2ccnc3[nH]c(-c4cccc(CN(C)C)c4)cc23)c(-c2ccc(NC(=O)N(C)C)cc2)n1
# In short: as §1
# [17] = compound: CN(C)CC(=O)Nc1ccc2[nH]c(=O)c3ccccc3c2c1
# In short: as §1
# [18] = compound: CN(CCOC1=CC=C(C=C1)C[C@H]2C(=O)NC(=O)S2)C3=CC=CC=N3 (racemic) [rosiglitazone]
# In short: as §1
# [19] = compound: CN1C2=C(C3=C1C(=O)N(N=C3)CC4=CC(=CC=C4)N)SC(=C2)S(=O)C
# In short: as §1
# [20] = compound: CN1CCC(CNc2ccc3ncc(-c4cccc(OC(F)(F)F)c4)n3n2)CC1
# In short: as §1
# Chain of UniProt Q05655 (Q05655 whole entry, looked up): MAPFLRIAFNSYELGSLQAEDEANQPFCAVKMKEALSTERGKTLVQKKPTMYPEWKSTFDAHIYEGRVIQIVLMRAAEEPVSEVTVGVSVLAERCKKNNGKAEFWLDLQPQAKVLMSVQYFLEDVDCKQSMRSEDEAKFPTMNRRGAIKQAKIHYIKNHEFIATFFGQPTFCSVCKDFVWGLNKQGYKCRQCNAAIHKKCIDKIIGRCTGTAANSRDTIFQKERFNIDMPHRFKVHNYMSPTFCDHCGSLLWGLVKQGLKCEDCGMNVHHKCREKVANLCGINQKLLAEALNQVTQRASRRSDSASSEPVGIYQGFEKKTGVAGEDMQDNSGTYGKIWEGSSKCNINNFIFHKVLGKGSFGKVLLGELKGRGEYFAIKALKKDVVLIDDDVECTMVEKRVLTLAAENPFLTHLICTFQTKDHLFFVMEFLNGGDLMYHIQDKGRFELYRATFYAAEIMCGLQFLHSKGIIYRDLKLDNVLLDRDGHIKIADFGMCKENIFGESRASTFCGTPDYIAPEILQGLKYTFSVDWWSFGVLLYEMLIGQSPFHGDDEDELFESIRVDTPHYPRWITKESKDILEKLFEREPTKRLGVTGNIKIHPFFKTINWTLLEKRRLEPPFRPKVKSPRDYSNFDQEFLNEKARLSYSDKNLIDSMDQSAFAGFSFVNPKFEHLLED
# Chain of UniProt Q04759 (Q04759 whole entry, looked up): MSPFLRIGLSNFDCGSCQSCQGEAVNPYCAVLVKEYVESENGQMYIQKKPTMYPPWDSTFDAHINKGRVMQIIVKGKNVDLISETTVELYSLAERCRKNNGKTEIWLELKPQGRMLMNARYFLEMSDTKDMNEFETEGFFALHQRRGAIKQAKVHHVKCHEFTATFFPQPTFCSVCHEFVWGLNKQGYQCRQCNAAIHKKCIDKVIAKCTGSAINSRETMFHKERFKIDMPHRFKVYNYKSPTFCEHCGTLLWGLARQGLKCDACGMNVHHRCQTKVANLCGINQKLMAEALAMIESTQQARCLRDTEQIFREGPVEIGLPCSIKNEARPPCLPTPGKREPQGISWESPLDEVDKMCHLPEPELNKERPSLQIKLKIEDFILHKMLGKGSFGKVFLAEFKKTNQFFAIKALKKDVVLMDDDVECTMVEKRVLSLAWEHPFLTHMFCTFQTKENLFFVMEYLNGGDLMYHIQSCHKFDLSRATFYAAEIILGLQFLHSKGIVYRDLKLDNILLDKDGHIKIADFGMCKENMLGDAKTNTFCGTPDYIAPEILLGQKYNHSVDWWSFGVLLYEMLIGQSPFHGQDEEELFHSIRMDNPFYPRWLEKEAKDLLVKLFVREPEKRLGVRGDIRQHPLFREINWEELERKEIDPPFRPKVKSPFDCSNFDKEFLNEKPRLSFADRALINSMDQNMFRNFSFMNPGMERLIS
# Chain of UniProt O00625 (O00625 whole entry, looked up): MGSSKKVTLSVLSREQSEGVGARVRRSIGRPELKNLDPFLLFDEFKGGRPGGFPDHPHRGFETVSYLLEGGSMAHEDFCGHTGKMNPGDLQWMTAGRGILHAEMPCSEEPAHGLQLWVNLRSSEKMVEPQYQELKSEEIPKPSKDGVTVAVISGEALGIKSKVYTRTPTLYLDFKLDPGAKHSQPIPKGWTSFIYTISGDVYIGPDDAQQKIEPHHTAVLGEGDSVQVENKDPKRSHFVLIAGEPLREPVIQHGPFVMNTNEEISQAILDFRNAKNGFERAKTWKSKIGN
# Chain of UniProt O14974 (O14974 whole entry, looked up): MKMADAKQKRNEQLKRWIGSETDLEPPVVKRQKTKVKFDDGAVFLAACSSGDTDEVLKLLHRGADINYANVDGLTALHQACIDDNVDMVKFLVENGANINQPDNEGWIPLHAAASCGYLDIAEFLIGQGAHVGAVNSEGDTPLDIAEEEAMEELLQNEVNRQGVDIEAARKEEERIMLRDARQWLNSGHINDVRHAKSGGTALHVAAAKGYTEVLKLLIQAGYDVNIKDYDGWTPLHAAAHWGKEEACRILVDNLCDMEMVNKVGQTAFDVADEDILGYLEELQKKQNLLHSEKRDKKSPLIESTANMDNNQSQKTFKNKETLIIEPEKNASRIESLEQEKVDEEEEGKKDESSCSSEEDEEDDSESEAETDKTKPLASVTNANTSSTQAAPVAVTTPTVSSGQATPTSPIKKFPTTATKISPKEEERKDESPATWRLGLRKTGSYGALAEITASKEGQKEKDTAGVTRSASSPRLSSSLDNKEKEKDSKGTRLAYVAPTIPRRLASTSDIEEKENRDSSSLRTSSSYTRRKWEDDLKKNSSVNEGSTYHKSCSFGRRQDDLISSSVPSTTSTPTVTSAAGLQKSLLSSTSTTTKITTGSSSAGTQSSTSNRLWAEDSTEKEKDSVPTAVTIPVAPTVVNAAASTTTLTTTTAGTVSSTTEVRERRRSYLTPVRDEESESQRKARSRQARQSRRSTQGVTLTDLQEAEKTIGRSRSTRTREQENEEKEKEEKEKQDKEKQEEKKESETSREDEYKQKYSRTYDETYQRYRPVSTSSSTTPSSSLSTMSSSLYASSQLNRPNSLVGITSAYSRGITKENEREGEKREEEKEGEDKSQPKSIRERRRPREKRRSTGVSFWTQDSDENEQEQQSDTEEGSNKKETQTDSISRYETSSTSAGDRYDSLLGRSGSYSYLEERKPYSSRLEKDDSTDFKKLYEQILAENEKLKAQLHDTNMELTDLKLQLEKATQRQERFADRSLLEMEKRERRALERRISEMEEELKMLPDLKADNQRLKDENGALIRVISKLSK
# Chain of UniProt Q9UPN7 (Q9UPN7 whole entry, looked up): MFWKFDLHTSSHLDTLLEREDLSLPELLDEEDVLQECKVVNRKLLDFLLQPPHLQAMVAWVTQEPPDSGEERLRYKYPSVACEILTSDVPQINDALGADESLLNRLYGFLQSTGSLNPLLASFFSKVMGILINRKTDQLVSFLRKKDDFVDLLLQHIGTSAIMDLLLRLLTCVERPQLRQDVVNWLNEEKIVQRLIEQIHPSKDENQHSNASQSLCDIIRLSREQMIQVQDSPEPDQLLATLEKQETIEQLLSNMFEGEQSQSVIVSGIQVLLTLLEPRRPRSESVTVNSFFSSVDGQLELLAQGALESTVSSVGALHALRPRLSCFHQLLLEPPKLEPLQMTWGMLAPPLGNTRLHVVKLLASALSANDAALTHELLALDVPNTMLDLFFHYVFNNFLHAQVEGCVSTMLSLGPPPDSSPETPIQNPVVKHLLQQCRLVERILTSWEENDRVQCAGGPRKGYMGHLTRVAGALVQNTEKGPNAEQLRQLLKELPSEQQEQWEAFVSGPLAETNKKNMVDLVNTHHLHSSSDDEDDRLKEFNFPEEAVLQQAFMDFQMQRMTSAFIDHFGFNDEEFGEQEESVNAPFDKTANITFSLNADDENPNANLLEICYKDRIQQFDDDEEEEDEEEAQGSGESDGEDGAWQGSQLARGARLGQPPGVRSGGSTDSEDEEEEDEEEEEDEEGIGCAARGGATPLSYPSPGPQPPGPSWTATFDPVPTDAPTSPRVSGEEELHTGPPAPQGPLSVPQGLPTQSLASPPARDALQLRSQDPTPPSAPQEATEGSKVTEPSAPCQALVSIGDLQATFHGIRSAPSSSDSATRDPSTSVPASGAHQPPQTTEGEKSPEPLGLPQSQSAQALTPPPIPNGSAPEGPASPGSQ
# Chain of UniProt Q9Y2Y1 (Q9Y2Y1 whole entry, looked up): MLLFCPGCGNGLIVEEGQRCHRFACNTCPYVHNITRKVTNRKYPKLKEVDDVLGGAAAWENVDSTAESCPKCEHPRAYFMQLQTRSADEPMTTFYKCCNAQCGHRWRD
# Chain of UniProt O95997 (O95997 whole entry, looked up): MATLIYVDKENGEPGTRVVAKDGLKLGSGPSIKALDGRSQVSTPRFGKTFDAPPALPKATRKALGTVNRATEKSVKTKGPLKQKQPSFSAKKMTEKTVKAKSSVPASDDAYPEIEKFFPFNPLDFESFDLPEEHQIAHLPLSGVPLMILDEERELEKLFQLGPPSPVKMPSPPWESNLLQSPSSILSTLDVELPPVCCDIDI
# Chain of UniProt O00231 (O00231 whole entry, looked up): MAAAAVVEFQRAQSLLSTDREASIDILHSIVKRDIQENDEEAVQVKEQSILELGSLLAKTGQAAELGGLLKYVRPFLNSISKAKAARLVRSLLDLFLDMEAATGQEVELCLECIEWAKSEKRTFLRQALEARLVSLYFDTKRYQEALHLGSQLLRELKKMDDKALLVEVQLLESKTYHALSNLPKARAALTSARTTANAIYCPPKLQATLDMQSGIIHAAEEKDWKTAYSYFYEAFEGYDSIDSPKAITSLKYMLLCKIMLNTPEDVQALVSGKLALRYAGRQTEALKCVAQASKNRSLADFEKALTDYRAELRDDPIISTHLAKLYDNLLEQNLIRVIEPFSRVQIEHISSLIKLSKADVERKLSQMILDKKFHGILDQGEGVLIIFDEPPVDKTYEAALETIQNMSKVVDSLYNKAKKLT
# Chain of UniProt O15530 (O15530 whole entry, looked up): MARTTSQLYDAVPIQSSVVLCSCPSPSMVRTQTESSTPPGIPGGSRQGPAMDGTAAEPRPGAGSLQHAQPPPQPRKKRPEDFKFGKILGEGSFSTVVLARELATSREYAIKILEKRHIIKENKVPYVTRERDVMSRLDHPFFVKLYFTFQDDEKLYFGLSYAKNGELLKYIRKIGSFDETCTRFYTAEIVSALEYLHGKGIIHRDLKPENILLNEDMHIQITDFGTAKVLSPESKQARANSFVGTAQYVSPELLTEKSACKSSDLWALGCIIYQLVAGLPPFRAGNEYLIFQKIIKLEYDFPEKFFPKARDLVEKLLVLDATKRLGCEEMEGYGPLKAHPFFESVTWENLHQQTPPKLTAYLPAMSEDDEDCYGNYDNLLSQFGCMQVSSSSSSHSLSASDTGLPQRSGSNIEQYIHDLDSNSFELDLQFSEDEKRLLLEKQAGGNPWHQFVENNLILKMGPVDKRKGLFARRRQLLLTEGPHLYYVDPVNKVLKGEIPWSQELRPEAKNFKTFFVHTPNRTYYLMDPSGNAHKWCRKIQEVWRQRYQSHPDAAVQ
Target,log2 fold change [1],log2 fold change [2],log2 fold change [3],log2 fold change [4],log2 fold change [5],log2 fold change [6],log2 fold change [7],log2 fold change [8],log2 fold change [9],log2 fold change [10],log2 fold change [11],log2 fold change [12],log2 fold change [13],log2 fold change [14],log2 fold change [15],log2 fold change [16],log2 fold change [17],log2 fold change [18],log2 fold change [19],log2 fold change [20]
PSME4 (UniProt Q14997),0.017,-0.02,-0.024,-0.017,-0.034,-0.014,-0.005,-0.043,0.022,-0.007,0.076,0.038,0.04,0.35 (active),-0.014,-0.069,0.02,0.053,0.001,-0.137
PRKACB isoform 2 (UniProt P22694),-0.014,0.015,0.011,0.077,0.059,-0.007,0.031,-0.129,-0.024,0.036,-0.025,-0.031,0.004,-0.033,0.008,-0.009,-0.048,0.025,-0.042,-0.022
PPP6R1 (UniProt Q9UPN7),0.014,0.023,0.022,0.036,-0.1,0.08,0.018,-0.001,-0.018,-0.025,-0.098,-0.297 (active),0,-0.033,0.029,0.026,0.053,0.026,-0.007,-0.048
PRKCQ (UniProt Q04759),0.013,-0.043,0.073,-0.004,-0.055,0.015,0.065,-0.065,0.052,0.03,-0.11,-0.17,0.031,0.001,-0.028,-0.047,0.021,0.049,-0.014,-0.496 (active)
PTTG1 (UniProt O95997),0.007,-0.353,0.02,-0.077,0.098,-0.081,-0.045,-0.021,0.068,0.023,0.105,0.124,0.008,0.293 (active),0.008,0.057,-0.02,0.008,0.008,-0.092
PRPF38B (UniProt Q5VTL8),-0.001,0.001,-0.012,0.015,-0.011,0.043,0.042,-0.006,0.007,0.012,-0.152,-0.231,0.015,-0.002,-0.012,-0.02,-0.01,0.009,0.018,-0.073
PSMD11 (UniProt O00231),0.048,-0.005,0.017,-0.006,0.124,-0.031,0.058,0.047,-0.027,-0.056,0.011,0.187,0.036,-0.262,-0.016,0,0,-0.016,0.018,0.053
PRPSAP2 (UniProt O60256),-0.141,-0.002,-0.021,-0.07,-0.083,-0.022,-0.019,-0.026,-0.034,-0.005,0.07,0.056,-0.043,-0.008,-0.013,-0.088,-0.02,0.008,-0.041,0.159
PSMC5 (UniProt P62195),0.014,0.011,-0.029,-0.05,0.003,-0.048,-0.053,0.032,-0.082,-0.034,0.043,0.178,-0.002,-0.308 (active),0.024,0.039,-0.029,-0.014,0.015,0.066
PYGB (UniProt P11216),-0.284 (active),0.015,0.008,0.005,-0.074,0.009,-0.023,-0.044,0.012,0.001,-0.199,-0.572 (active),0.036,-0.045,-0.203,0.023,0.012,-0.004,0.021,-0.071
PRKCD (UniProt Q05655),-0.015,-0.025,-0.012,-0.016,-0.032,0.015,0.013,-0.045,-0.021,0.023,0.036,-0.073,0.031,-0.003,0.005,-0.067,-0.009,0.062,-0.05,-0.159
PDPK1 (UniProt O15530),-0.026,-0.055,0.019,-0.007,-0.12,0.03,0.003,-0.018,0.032,0.035,-0.136,-0.232,0.034,0.055,-0.035,-0.05,0.034,0.064,-0.008,-0.275
POLR2D (UniProt O15514),-0.022,-0.005,0.002,0.004,0.027,0.046,-0.006,-0.014,-0.267,-0.031,0.206,0.135,-0.017,0.17,0.11,0.043,-0.02,-0.02,-0.101,0.056
PPP1R12A (UniProt O14974),-0.012,-0.036,0.046,0.045,0.001,0.015,0.073,-0.032,0.048,0.066,-0.136,-0.468 (active),0.066,0.067,-0.028,-0.229,0,0.059,-0.016,-0.536 (active)
PIR (UniProt O00625),-0.063,0.325 (active),0.002,-0.035,-0.053,0.03,0.122,0.085,-0.146,0.007,-0.041,-0.069,-0.028,0.034,0.097,-0.006,0.031,0.02,-0.06,-0.052
POLR3K (UniProt Q9Y2Y1),-0.028,0.098,0,-0.014,-0.04,-0.067,-0.066,-0.038,-0.013,0.003,-0.077,0.056,-0.018,0.067,-0.061,0.038,-0.048,-0.045,-0.012,-0.01
